Screening results: PubChem, National Center for Advancing Translational Sciences (NCATS)
VACV Venus inh: vaccinia inhibition (Venus reporter) | hit rate 0.46% among 330,000 | Vaccinia virus Venus reporter expression, fluorescence | Potency, µM (highest dose often 36.5 µM), without a hit: at the top dose activity change, negative = inhibition, usual class: inhibitors | AID 720580; calls by dose curve; tested in A549 cells; note: potency is the fitted concentration of half-maximal effect; nearly all actives have a fitted effect of over 30% in size
HCMV antiviral: blocks human cytomegalovirus replication | HFF cells, HCMV-luciferase reporter, 72 h; active compounds read low | activity change, negative = inhibition, % at 57.5 µM | hit rate 4.5% among 410,000 | AID 1259415; in the data active = activity change below about -60%; inconclusive = no clear call, values can overlap the other calls; inactive = above about -39%
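Steps: HFFs plated, 16 h 37C; compounds added; HCMV-luciferase added to MOI 1 PFU/cell; 72 h 37C; OneGlo reagent, 5 min room temperature; luminescence read, normalized to controls.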
FMDV antiviral: blocks foot and mouth disease virus; FMDV antiviral cell-based qHTS; Potency, µM (highest dose often 57.9 µM), for the others: top-dose activity change, negative = inhibition, actives largely listed as inhibitors; hit rate 1.2% among 410,000; calls by dose curve; tested in HEK293T cells; note: read-out not given here; potency is the fitted concentration of half-maximal effect; nearly all actives have a fitted effect of over 45% in size
LASV entry inh: Lassa virus entry inhibition | Potency, µM (titrated, usually from 37.9 µM), without a hit: top-dose activity change, negative = inhibition, usual class: inhibitors | hit rate 1.2% among 300,000 | Lassa virus pseudotype entry inhibition, cell reporter; calls by dose curve; tested in HEK293 cells; note: potency is the fitted concentration of half-maximal effect; nearly all actives have a fitted effect of over 50% in size
Marburg entry inh: inhibitors of Marburg virus binding or cell entry; Marburg virus pseudotyped entry inhibition, cell reporter; Potency, µM (doses to about 37.8 µM), for the others: top-dose activity change, negative = inhibition, most hits filed as inhibitors; hit rate 1.8% among 300,000; AID 540276; calls by dose curve; tested in HEK293 cells; note: potency is the fitted concentration of half-maximal effect
Vaccinia mCherry: vaccinia inhibition (mCherry reporter); hit rate 0.63% among 310,000; Potency, µM (titrated, usually from 36.5 µM), for inactives: at the highest dose activity change, negative = inhibition, usual class: inhibitors; Vaccinia virus mCherry reporter infection, fluorescence; calls by dose curve; tested in A549 cells; note: potency is the fitted concentration of half-maximal effect; nearly all actives have a fitted effect of over 35% in size
Numbers without * were called inactive; ! = not confirmed by another sample; [ ] = dose if it differs, or a comment. Rows were chosen to be rich in hits. Some 6.5% of all compounds tested hit in one or more screens of this group. % is set by controls: 0 for no effect and ±100 for the full control effect.

Screening CCOc1cc2c(cc1OCC)-n1cccc1C(c1ccc(F)cc1)NC2 (stereo not given) returned HCMV antiviral -16.2 and FMDV antiviral inconclusive.
For CCCCN(CCCC)CCNC(=O)c1cn(C)c2ccc(S(=O)(=O)N(C)C3CCCCC3)cc2c1=O the results were HCMV antiviral 0.9 and FMDV antiviral 36.0%.
`Cc1ccc(-c2n[nH]c3c2C(c2cccc(O)c2)N(c2ccc(C(=O)O)cc2)C3=O)cc1` (stereo not given) gave VACV Venus inh -10.0%, HCMV antiviral -33.7, FMDV antiviral 14.2%, LASV entry inh 23.2%[46.1 µM], Marburg entry inh 25.7%[46.1 µM] and Vaccinia mCherry -10.6%.
O=C(COc1ccc(Cl)cc1)NNC(=O)c1ccccn1 was read as VACV Venus inh -11.4%, HCMV antiviral 15.7, FMDV antiviral -6.2%, LASV entry inh -22.8%, Marburg entry inh -25.2% and Vaccinia mCherry -13.9%.
Screening COc1cccc(N2CCN(C(=O)c3ccc(CS(=O)Cc4ccc(Cl)cc4)o3)CC2)c1 (stereo not given) returned VACV Venus inh -12.5%, HCMV antiviral -17.2, FMDV antiviral -7.7%, LASV entry inh -9.5%[46.1 µM], Marburg entry inh -13.2%[46.1 µM] and Vaccinia mCherry -9.2%.
Screening N#C/C(=C\c1ccccc1)C(=O)Nc1sc2c(c1C(N)=O)CCC2 returned VACV Venus inh -4.7%, HCMV antiviral 13.0, FMDV antiviral 50.9%, LASV entry inh 11.4%[46.1 µM] and Vaccinia mCherry -9.2%.
Screening COc1ccc(CNc2ncnc3cc(Cl)ccc23)cc1OC returned VACV Venus inh -25.2%, HCMV antiviral -69.9*, FMDV antiviral inconclusive, LASV entry inh inconclusive, Marburg entry inh inconclusive and Vaccinia mCherry -14.6%.
Screening COc1ccc(NCc2nnc(SCC(=O)c3ccc(OC)cc3)o2)cc1 returned HCMV antiviral -7.9, FMDV antiviral 0.0%, LASV entry inh 1.1% and Marburg entry inh inconclusive.
Screening CN(c1ccc(C(=O)N2CCCCCC2)cc1)S(=O)(=O)c1ccc(Cl)cc1 returned VACV Venus inh -21.2%, HCMV antiviral -73.8*, FMDV antiviral inconclusive, LASV entry inh inconclusive, Marburg entry inh -28.2% and Vaccinia mCherry -6.4%.
For Cc1ccc(Cl)c(NC(=O)COC(=O)c2nn(-c3ccccc3)cc2O)c1Cl the results were VACV Venus inh -3.6%, HCMV antiviral 27.7, FMDV antiviral 7.1%, LASV entry inh -23.3%, Marburg entry inh inconclusive and Vaccinia mCherry -19.6%.
Screening Cc1sc2ncnc(N3CCC(C(=O)NNC(=O)COc4ccccc4F)CC3)c2c1C returned VACV Venus inh -29.4%, HCMV antiviral -10.1, FMDV antiviral 25.1µM*, LASV entry inh -6.3%, Marburg entry inh -20.6% and Vaccinia mCherry -11.8%.
For CCSc1nc2ccccc2[nH]1 the results were VACV Venus inh 0.6%, HCMV antiviral 0.2, FMDV antiviral 20.0%, LASV entry inh 0.0%, Marburg entry inh 0.8% and Vaccinia mCherry -17.8%.
O=C(NCc1cccnc1)/C(=C\c1ccc(-c2ccc(Br)cc2)o1)S(=O)(=O)c1ccccc1 was read as VACV Venus inh 10µM*, HCMV antiviral -102.6*, FMDV antiviral 3.16µM*, LASV entry inh 12.6µM*, Marburg entry inh inconclusive and Vaccinia mCherry inconclusive.
For N#Cc1cccc(C2CC(OCCF)=CC(=O)O2)c1 (stereo not given) the results were VACV Venus inh -1.4%, HCMV antiviral 16.7, FMDV antiviral -15.6% and Vaccinia mCherry 5.7%.
Screening CN(CCO)C(=O)c1cn(C2CCN(Cc3ccc4ccccc4c3)CC2)nn1 returned VACV Venus inh 0.0%, FMDV antiviral -4.3% and Vaccinia mCherry -6.9%.
For O=C(COc1ccc(C(=O)c2ccccc2)cc1)NC1CCCCCC1 the results were VACV Venus inh -15.0%, HCMV antiviral inconclusive, FMDV antiviral inconclusive, LASV entry inh inconclusive, Marburg entry inh inconclusive and Vaccinia mCherry -22.9%.
`O=[N+]([O-])c1ccc(NNC(=S)Nc2ccc(F)cc2)cc1` gave VACV Venus inh inconclusive, HCMV antiviral -98.5*, FMDV antiviral -0.3%, LASV entry inh inconclusive, Marburg entry inh inconclusive and Vaccinia mCherry inconclusive.
For CN(C)c1ccc(-c2nc3ccccn3c2/N=C/c2ccc(Br)cc2)cc1 the results were VACV Venus inh -10.4%, HCMV antiviral inconclusive, FMDV antiviral 12.6µM*, LASV entry inh 7.08µM*, Marburg entry inh inconclusive and Vaccinia mCherry -20.1%.
CC/C(=N\N=C(/CC)c1ccccc1N)c1ccccc1N was read as VACV Venus inh 17.1%, HCMV antiviral 0.4, FMDV antiviral 4.9%, LASV entry inh 8.8%[46.1 µM], Marburg entry inh 3.9%[46.1 µM] and Vaccinia mCherry inconclusive.
Screening CCN1CCc2c(sc(-n3cccc3)c2C(C)NC(=O)Nc2ccccc2C)C1 (stereo not given) returned VACV Venus inh -7.2%, HCMV antiviral -66.9*, FMDV antiviral 27.4%, LASV entry inh -1.8%[46.1 µM] and Vaccinia mCherry -5.6%.
C/C(=N\OCc1ccc(C#N)cc1)c1ccccc1 was read as HCMV antiviral -12.8 and FMDV antiviral 87.4%.
For COc1ccc(CN(C2CCCC2)S(=O)(=O)c2ccccc2Br)cc1 the results were Marburg entry inh 12.5µM*.
For Cc1ccccc1C(=O)N1CCC2CC1c1cc(-c3ccc(F)cc3)ccc12 (stereo not given) the results were VACV Venus inh -26.4%, HCMV antiviral 12.4, FMDV antiviral 31.6µM* and Vaccinia mCherry -3.3%.
`COc1ccc(NC(=O)C2C3C=CC4(O3)C2C(=O)N(CCN2CCCCC2)C4C(=O)NC2CCCC(C)C2C)cc1` (stereo not given) gave VACV Venus inh -28.0%, HCMV antiviral 13.8, FMDV antiviral -17.0%, LASV entry inh 16.2%[46.1 µM], Marburg entry inh 5.01µM* and Vaccinia mCherry -22.8%.
COC(=O)c1cc(Br)c(=O)n(CCc2ccccc2)c1 was read as VACV Venus inh -6.3%, HCMV antiviral -103.3*, FMDV antiviral -15.0%, LASV entry inh -1.2% and Marburg entry inh 16.1%.
Screening Nc1nn2c(-c3ccccc3)cc(=O)[nH]c2c1N=Nc1ccc(O)cc1 returned VACV Venus inh -8.4%, HCMV antiviral -30.8, FMDV antiviral -4.5%, LASV entry inh inconclusive, Marburg entry inh inconclusive and Vaccinia mCherry -19.8%.
Screening Cc1cccc(-c2nc3c(N4CCOCC4)nccc3[nH]2)c1 returned HCMV antiviral -0.5.
For NC(=O)CCN1CC(c2cc(Cl)c(N)c(Cl)c2)=CC1=O the results were HCMV antiviral -20.4.
O=c1[nH]c2cc3c(cc2cc1C(c1nnnn1C1CCCC1)N1CCSCC1)OCCO3 (stereo not given) was read as VACV Venus inh 0.1%, HCMV antiviral -79.2*, FMDV antiviral 6.1%, LASV entry inh 1.5%, Marburg entry inh inconclusive and Vaccinia mCherry -11.7%.
`O=C(Nc1ccc(-c2cn3c(n2)SCC3)cc1)c1ccc2ccccc2n1` gave VACV Venus inh -16.0%, HCMV antiviral 9.6, FMDV antiviral 25.1µM*, LASV entry inh inconclusive, Marburg entry inh inconclusive and Vaccinia mCherry -11.1%.
